The campaign covered roughly 52,000 compounds. About 1,700 (3.3%) were called active. The sample holds actives, similar compounds and a random draw of the others, so the mix is not that of the screen. A number with no mark means an inactive call. No stated cut-off is given here; in the data, active means survival mostly below about 52% (no sharp cut-off); inactive means mostly above about 56%.
Test system: Wild type
Assay: growth inhibition of S. aureus wild type versus tarO mutant, primary screen, teichoic acid synthesis inhibitors, RN4220, OD600 (AID 463173)
Conditions: S. aureus RN4220 wild type/DeltatarO growth, OD600, 18 h, stronger effect = lower value, screened at 18.75 µg/mL (by protocol)

Row | Compound | survival
1 | Nc1nc(Nc2ccccc2F)sc1C(=O)c1ccc(Cl)cc1 | -7% (active)
2 | Cc1cc(C(=O)Nc2ccc(C(C)C)cc2)c2c(C)nn(-c3ccccc3)c2n1 | 80%
3 | CCOC(=O)c1cccc(NC(=O)NCc2cccn2Cc2ccccc2)c1 | 123%
4 | CCc1ccccc1NC(=O)COC(=O)c1cn(CC)c2nc(C)ccc2c1=O | 83%
5 | Cc1ccc(NC(=O)c2cc(C)nc3c2c(C)nn3-c2cccc(Cl)c2C)c(C)c1 | -6% (active)
6 | CCOc1ccc(Nc2c(S(=O)(=O)c3ccccc3)cnc3ccc(F)cc23)cc1 | 61%
7 | CCOc1ccc(NS(=O)(=O)c2ccc3[nH]cc(C(=O)N(C)Cc4ccccc4)c(=O)c3c2)cc1 | 1% (active)
8 | CCc1ccc2ncc3c(-c4ccccc4)nn(-c4ccccc4)c3c2c1 | 7% (active)
9 | COc1ccc(Cl)cc1NC(=O)c1cnc(SC)nc1-c1ccccc1 | 22%
10 | c1ccc(-c2cc3ccsc3s2)cc1 | 111%
11 | CC(C)NC(=O)/C=C/c1ccc2c(c1)OCO2 | 110%
12 | O=S(=O)(Nc1ccc(O)c(Sc2nc3ccccc3s2)c1)c1cc(Cl)ccc1Cl | 0% (active)
13 | COc1ccc(Cn2c(SCc3ccc(C(=O)NCCc4ccccc4)cc3)nc3cccnc32)cc1 | 77%
14 | CCOc1cccc(C(=O)N(Cc2ccc(C)o2)C2CCS(=O)(=O)C2)c1 (stereo unspecified) | 90%
15 | Cc1cccc(C)c1OCc1cc(=O)n2c3c(sc2n1)CCCC3 | -1% (active)
16 | COc1ccc2c(c1)c1c(c(=O)n(Cc3ccccc3)c(=O)n1CC(=O)NCc1ccc(C)cc1)n2C | 82%
17 | CCc1nc2c(cnn2-c2ccc(Cl)cc2)c(=O)n1-c1ccc(OC)c(Cl)c1 | 78%
18 | COc1cccc(Cn2c(=O)n(-c3cccc(Cl)c3C)c(=O)c3c4c(sc32)CN(C(C)=O)CC4)c1 | 75%
19 | CCc1nnc2c3ccccc3nc(N3CCN(c4cc(Cl)ccc4C)CC3)n12 | 126%
20 | Cc1ccccc1CCNC(=O)c1ccc2c(c1)c(C)c(C)n2Cc1ccccc1 | 124%
21 | CCOC(=O)c1ccc(NC(=O)c2c(NCc3cc(OC)c(OC)cc3OC)sc3c2CCCC3)cc1 | 85%
22 | CCCC(=O)Nc1nnc(SCc2cc(=O)c3cc(C)ccc3[nH]2)s1 | 70%

Row | Compound | survival
23 | CCCCN1C(=O)C(O)(CC(=O)c2ccc(CC)cc2)c2cc(Br)ccc21 (stereo unspecified) | 2% (active)
24 | CC(=O)N1CCC2(CC1)OC(=O)C(C)=C2C(=O)NCc1ccccc1Cl | 70%
25 | S=c1nc[nH]c2c1oc1ccccc12 | 96%
26 | CNC(=O)c1c(NC(=O)c2ccc(S(=O)(=O)N3CCCC(C)C3)cc2)sc2c1CCC2 (stereo unspecified) | 101%
27 | O=C(Cn1c(=O)nc(-c2ccccc2)c2cc(Cl)ccc21)NCCc1ccccc1 | 69%
28 | CCc1ccc(NC(=O)CC2C(=O)N(c3cccc(C)c3)C(=O)N2CCC(C)C)cc1 (stereo unspecified) | 72%
29 | O=C(Nc1cccc(Br)c1)c1cc(-c2ccc3c(c2)OCCO3)on1 | 80%
30 | O=C(NCc1ccc(F)cc1Cl)c1ccc(CSCc2ccccc2Cl)o1 | 53%
31 | O=C(c1ccc2c(Cl)c3c(nc2c1)CCCC3)N1CCN(c2ccccc2F)CC1 | 0% (active)
32 | COc1ccccc1Nc1nc2c(S(=O)(=O)c3ccc(C(C)C)cc3)nnn2c2ccsc12 | 116%
33 | Nn1cnnc1SCC(=O)N(C1CCCCC1)C1CCCCC1 | 107%
34 | Cc1ccc(S(=O)(=O)N2CCN(Cc3cc(=O)n4nc(-c5ccccc5Cl)sc4n3)CC2)cc1 | 64%
35 | Cc1ccc(S(=O)(=O)Nc2cc3c(cc2N2CCOCC2)n(C)c(=O)n3C)cc1 | 80%
36 | Cc1ccccc1NC(=O)C(Cc1ccccc1)N1Cc2ccccc2C1=O (stereo unspecified) | 76%
37 | CC(C)c1ccc(C2=CC(c3cccc(Cl)c3)n3c(nc4ccccc43)N2)cc1 (stereo unspecified) | 60%
38 | O=C(CSc1nnc(NC(=O)C2CC2)s1)Nc1ccccc1F | 108%
39 | O=C(Cn1c(=O)oc2cc(S(=O)(=O)N3CCCC3)ccc21)NCc1ccc(Cl)cc1 | 138%
40 | CC(C)c1ccc(C2=CC(c3cccc(Cl)c3)n3ncnc3N2)cc1 (stereo unspecified) | -3% (active)
41 | Cc1cc(C)cc(OC(C)C(=O)Nc2nonc2-c2ccc(Br)cc2)c1 (stereo unspecified) | 17% (active)
42 | CCOC(=O)c1c(NC(=O)COc2cccc(C)c2C)sc(C(C)=O)c1C | 130%
43 | COC(=O)CSc1nc(N)c(C#N)c(-c2ccccc2)c1C#N | 112%
44 | COc1ccc(CNC(=O)CCn2nc(C)c3c(C)n(-c4ccccc4)nc3c2=O)cc1OC | -2% (active)

Row | Compound | survival
45 | Fc1ccc(Nc2ncnc3onc(-c4cccc(Cl)c4)c23)c(F)c1 | 79%
46 | O=C(NCCc1ccccc1)c1ccc2c(c1)N(Cc1ccc(F)cc1)C(=O)CS2 | 88%
47 | COc1ccc(-c2cc3ncc(C(=O)c4cc([N+](=O)[O-])ccc4O)cn3n2)cc1 | 58%
48 | Cc1nc(N2CCOCC2)c2c(C(=O)N3CCN(c4cccc(C(F)(F)F)c4)CC3)c(C)oc2n1 | 79%
49 | O=C(NCc1ccccc1Cl)c1nnc(Cc2ccc(Cl)cc2)o1 | 85%
50 | COc1ccc(C2CC(=O)c3cc(-c4nc(-c5cccc([N+](=O)[O-])c5)cs4)c(=O)n(-c4cc(C)cc(C)c4)c3C2)cc1 (stereo unspecified) | 80%
51 | CN(CCCNC(=O)c1cc2c(Cl)nc3ccccc3c2s1)Cc1ccccc1 | 45%
52 | Cc1ccc(S(=O)(=O)NCC(c2ccc(N(C)C)cc2)N2CCc3ccccc32)cc1C (stereo unspecified) | 129%
53 | Cc1oc(-c2ccccc2Cl)nc1CS(=O)CC(=O)N1CCN(c2cccc(C(F)(F)F)c2)CC1 (stereo unspecified) | 129%
54 | CCOC(=O)c1ccccc1NC(=O)c1cc2ccc3cccnc3c2[nH]1 | 121%
55 | Cc1nc2nc[nH]n2c(=O)c1NS(=O)(=O)c1ccc(Br)cc1 | 84%
56 | O=C(COCc1cc(-c2cccs2)on1)Nc1ccc(OC(F)(F)F)cc1 | 124%
57 | CCOC(=O)c1ccc(N2CCN(c3ccccc3OC)CC2)c(NC(=O)Nc2ccc(CC)cc2)c1 | 80%
58 | Cc1ccc(N2CCN(C(=O)c3c(C)oc4nc(C)nc(N5CCCC5)c34)CC2)c(C)c1 | 81%
59 | CSc1ncc(C(=O)Nc2ccc(F)cc2F)c(-c2ccccc2)n1 | 73%
60 | COCCCNC(=O)c1cc(-c2cccnc2)nc2ccccc12 | 118%
61 | COC(=O)c1scc(-c2ccc(C)cc2)c1S(=O)(=O)Nc1ccc(F)cc1F | 72%
62 | CCn1c(=O)c2cc(C(=O)NCc3ccc(F)cc3Cl)sc2c2ccccc21 | 81%
63 | c1ccc(-c2nc(N3CCCCC3)c3ccccc3n2)cc1 | 130%
64 | Cc1ccc(C)c(N2CCN(C(c3ccccc3)c3nnc(-c4ccccc4F)o3)CC2)c1 (stereo unspecified) | 53%
65 | Cc1ccc(CC(=O)N(Cc2nc(-c3ccc(C)cc3)no2)C(C)C)cc1 | -1% (active)
66 | Cc1cc(C)cc(-n2ccn(CC(=O)Nc3ccccc3F)c(=O)c2=O)c1 | 82%

Row | Compound | survival
67 | Cc1cc(C)c(NC(=O)C(=O)NCCc2csc(-c3ccc(F)cc3)n2)c(C)c1 | 76%
68 | CC1CCN(c2oc(-c3cccs3)nc2S(=O)(=O)c2ccc(Cl)cc2)CC1 | -8% (active)
69 | COc1cccc(NC(=O)Cn2c(=O)ccc3cc(S(=O)(=O)N4CCC(C)CC4)ccc32)c1 | 73%
70 | O=C(CSc1nc2c([nH]c3ccccc32)c(=O)n1-c1ccccc1)N1CCCc2ccccc21 | 128%
71 | Fc1cccc(CSc2nc(NCCc3ccccc3)c3ccccc3n2)c1 | -3% (active)
72 | CCOC(=O)c1ccc(Nc2cc(-c3ccccc3)nc(C)n2)cc1 | 83%
73 | COc1cccc(-c2nc(SCc3cc(=O)c4ccc(C)c(C)c4[nH]3)n[nH]2)c1 | 97%
74 | Cn1ccc2cc(S(=O)(=O)N3CCN(C(=O)Nc4cccc(F)c4)CC3)ccc21 | 74%
75 | Cc1cccc(C)c1OCCCCn1c(C2CC(=O)N(c3ccc(F)cc3)C2)nc2ccccc21 (stereo unspecified) | 34%
76 | CCc1ccccc1N(C)C(=O)c1cc2c(Cl)nc3ccc(C)cc3c2s1 | 0% (active)
77 | COc1ccc(Nc2cc(C(=O)NCc3ccccc3)c3ccccc3n2)cc1OC | 83%
78 | CN(C)c1ccc(C(=O)Nc2c(C(=O)NC(C)(C)C)oc3ccccc23)cc1 | 65%
79 | O=C(CCS(=O)(=O)c1cccs1)Nc1ccc(C(=O)Nc2ccccc2F)cc1 | 135%
80 | CC(C)(C)OC(=O)N1CCC(c2c(C(=O)NCc3ccccn3)cnn2-c2ccccc2)CC1 | 73%
81 | CCOC(=O)c1ccccc1NC(=O)CSc1ncc(CO)n1Cc1ccc(C)cc1 | 90%
82 | COc1cccc(C2C=C(c3ccc(C)cc3)Nc3c(C(=O)Nc4ccc(F)cc4)cnn32)c1OC (stereo unspecified) | -3% (active)
83 | CCCCCSc1nc2sc3c(c2c(=O)n1-c1ccccc1)CCN(C(C)=O)C3 | 58%
84 | CCOC(=O)C1CCN(C(c2ccccc2OC)c2c(O)cc(C)n(CCOC)c2=O)CC1 (stereo unspecified) | 70%
85 | COc1ccc(S(=O)(=O)NCC(c2ccc(N(C)C)cc2)N2CCc3ccccc32)cc1 (stereo unspecified) | 73%
86 | CCOC(=O)C1CCC(CN(Cc2ccc(Cl)cc2)S(=O)(=O)c2cccc(Cl)c2C)CC1 (stereo unspecified) | 82%

From PubChem BioAssay AID463173 (ICCB-Longwood Screening Facility, Harvard Medical School, 2010)
